Not all results are given here.
aSyn UTR act: Activators via SNCA 5'UTR binding, MLPCN; alpha-synuclein 5'UTR reporter, activators screen; activity score, % (tested at 7.5 µM), hits read low; hit rate 7.1% among 300,000; AID 1814, 2009; in the data active means activity score below about -60%
An asterisk follows results filed as active.

Cc1ccc(S(=O)(=O)CC(=O)c2ccc3c(c2)OCCO3)cc1 was read as aSyn UTR act -69.7*.
For O=C(CCN1C(=O)/C(=C/c2ccccc2F)SC1=S)NC1C=CS(=O)(=O)C1 (stereo unspecified) the results were aSyn UTR act -62.2*.
For O=C(CNC(=O)c1ccccc1Br)N/N=C/c1cc(Br)ccc1O the results were aSyn UTR act 69.6.
COc1cc(C(=O)Nc2ccc(C)cc2)c2ccccc2n1 was read as aSyn UTR act 81.5.
`C=CCNC(=O)c1cc2c(=O)n3ccccc3nc2s1` gave aSyn UTR act -218.5*.
CCC(C)Nc1nc(-c2ccccn2)nc2ccccc12 (stereo unspecified) was read as aSyn UTR act 68.6.
For O=c1cc(COc2ccccc2[N+](=O)[O-])nc2sccn12 the results were aSyn UTR act -83.1*.
Screening Cc1ccc(CCC(=O)Nc2ccccc2F)s1 returned aSyn UTR act -90.8*.
For O=C(/C=C/c1ccccc1[N+](=O)[O-])Nc1cccnc1 the results were aSyn UTR act -122.9*.
Screening O=C(O)c1cc(S(=O)(=O)Nc2ccc3c(c2)OCCO3)c(Cl)cc1Cl returned aSyn UTR act -82.1*.
COCCCNC(=O)Nc1ccc(Br)cc1Cl was read as aSyn UTR act -72.2*.
For COc1ccc(C(=O)Nc2ccc(C)cn2)c(OC)c1 the results were aSyn UTR act 115.5.
CNc1sc(C(=O)c2cccs2)c(N)c1-c1nc2ccccc2s1 was read as aSyn UTR act -157.1*.
For CC(C)=CCC/C(C)=C/CC(C)(C)CNCCN1CCNCC1 the results were aSyn UTR act -64.2*.
For Oc1ccccc1CNc1cnc2ccccc2c1 the results were aSyn UTR act -259.7*.
Screening O=[N+]([O-])c1ccc2nc(N3CCCC3)sc2c1 returned aSyn UTR act -120.6*.
O=C(CSc1nnc(SCc2cccc3ccccc23)s1)N/N=C/c1c[nH]c2ccccc12 was read as aSyn UTR act -78.2*.
Screening Cc1cc(N2CCOCC2)nc2ccc(NC(=O)CCC(=O)N3CCC(C)CC3)cc12 returned aSyn UTR act -104.8*.
O=C(Nc1cccc(C(=O)O)c1)Nc1ccc2c(c1)OCO2 was read as aSyn UTR act 99.4.
Screening CCOc1ccc(NC(=S)Nc2cc(OC)c(Cl)cc2OC)cc1 returned aSyn UTR act -89.9*.
`O=C(NC1CCCCCC1)c1ccc2c(=O)n3c(nc2c1)CCCCC3` gave aSyn UTR act -72.5*.
O=c1cc(-c2ccc(O)c(O)c2)oc2cc(O)cc(O)c12 was read as aSyn UTR act -206.6*.
CCOC(=O)c1c2c(n(C)c1COC)C(=O)C(=O)c1ccc(Br)cc1-2 was read as aSyn UTR act 92.1.
For N/C(=N\c1nc2ccccc2o1)NC(=O)c1ccc(F)cc1 the results were aSyn UTR act -132.5*.
Screening CCOc1ccc2c(c1)S/C(=C\c1cccs1)C(=O)N2 returned aSyn UTR act -134.1*.
For COc1ccc(CCNC(=O)c2ccc3nc(N4CCCCC4)sc3c2)cc1OC the results were aSyn UTR act -130.9*.
For CCc1ccc(NC(=S)Nc2cccc(OC)c2)cc1 the results were aSyn UTR act -108.6*.
CN(C)CCCN(C(=O)c1ccc2c(c1)CCCC2)c1nc2ccc(Cl)cc2s1 was read as aSyn UTR act -69.8*.
CC(=O)Nc1ccc(OCc2cccc3ccccc23)cc1 was read as aSyn UTR act 92.1.
`CCCN1CCN(CCCNC(=O)c2ccc3nc(N4CCCCC4)sc3c2)CC1` gave aSyn UTR act -214.4*.
For O=C(CCCc1cccs1)Nc1ccc2c(c1)OCO2 the results were aSyn UTR act -182.0*.
COC(=O)/C=C1\C(=O)N(c2nc3ccc(OC)cc3s2)C(=S)N1c1ccc(F)cc1 was read as aSyn UTR act -69.1*.
O=C(c1cc2ccccn2n1)N1CCN(Cc2ccccc2)CC1 was read as aSyn UTR act -113.1*.
CC(C)CCn1cnc2c(cnn2-c2ccc(F)cc2)c1=O was read as aSyn UTR act -83.3*.
`O=C(CSc1nc(O)c(Cc2ccccc2)c(=O)[nH]1)c1ccccc1` gave aSyn UTR act -62.8*.
`CCOc1ccc2nc(N3CCCC(C(=O)NCCCN4CCCCC4)C3)sc2c1` (stereo unspecified) gave aSyn UTR act -86.1*.
O=c1cc(-c2ccccc2)[nH]c2nc3ccccc3n12 was read as aSyn UTR act -88.7*.
`C/C(=N\NC(=O)c1cccc(C)c1O)c1ccc(NC(=O)Cc2ccccc2)cc1` gave aSyn UTR act -73.9*.
`O=C(NNC(=S)Nc1ccccc1Cl)c1ccccc1Br` gave aSyn UTR act -94.1*.
Screening Nc1nc(N2CCN(c3ccccn3)CC2)nc2ccccc12 returned aSyn UTR act -118.1*.
Nc1ccc(C(=O)Nc2nccs2)cc1 was read as aSyn UTR act -87.4*.
For COc1ccc2c(c1OC)C(=O)OC2Nc1nc(-c2cc3cc(Br)ccc3oc2=O)cs1 (stereo unspecified) the results were aSyn UTR act -220.9*.
Screening O=C(Nc1ccc(Br)cc1)C1OCCc2ccccc21 (stereo unspecified) returned aSyn UTR act -83.7*.
For Cc1c(C(=O)NCc2ccoc2)oc2ccc3c(c12)C(=O)CC(C)(C)O3 the results were aSyn UTR act -464.0*.
`O=C(Nc1nccs1)c1ccc(COc2ccccc2)o1` gave aSyn UTR act -113.2*.
Screening CC(C)(C)C(=O)Nc1sc(-c2ccccc2)cc1C(=O)O returned aSyn UTR act -87.0*.
COC(=O)c1c(C)oc2ccc(N(C(=O)c3ccncc3)S(=O)(=O)c3ccc(C)cc3)cc12 was read as aSyn UTR act 109.8.
For COc1ccc(/C=C(\C#N)C(=O)OCC(=O)Nc2ccc(-c3nc4ccc(C)cc4s3)cc2)cc1 the results were aSyn UTR act -69.6*.
O=C(Nc1ccc2c(c1)CCC2)Nc1ccc2c(c1)OCO2 was read as aSyn UTR act -111.1*.
C/C(=N\NC(=O)c1cccc(Br)c1)c1ccccn1 was read as aSyn UTR act 108.3.
O=[N+]([O-])c1cc(S(=O)(=O)NCCN2CCOCC2)ccc1Sc1nnnn1-c1ccccc1 was read as aSyn UTR act -95.8*.
Screening Cc1cc(SCC(=O)N/N=C/c2ccc(O)cc2O)c(C)cc1Br returned aSyn UTR act 78.3.
For Cc1ccc(OCC(=O)Nc2ccccc2F)cc1C the results were aSyn UTR act -178.0*.
O=C(CSc1ccc(-c2ccccc2)nn1)c1cccs1 was read as aSyn UTR act -94.3*.
For O=C(CNc1ccccc1OC(F)F)N1CCc2ccccc21 the results were aSyn UTR act -288.6*.
`Fc1ccc(F)c(NC(=S)NCCc2ccccc2)c1` gave aSyn UTR act -93.1*.
Screening O=C(c1cccs1)N(C(=O)c1cccs1)c1ccc(Br)cn1 returned aSyn UTR act -144.3*.
Screening Cc1ccc(Cl)c2c(N=Nc3ccccc3)c(O)[nH]c12 returned aSyn UTR act -170.1*.
`CN(CC(=O)Nc1ccc2c(c1)OCO2)S(=O)(=O)c1cccs1` gave aSyn UTR act -76.1*.
OCCOc1ccc(C2=NCCO2)cc1 was read as aSyn UTR act -71.5*.
Screening CCOc1ccc(-c2cc(CCCC(=O)NCc3ccc(C)cc3)no2)cc1 returned aSyn UTR act 80.7.
`CC(C)(C)n1nc2c(c1NC(=O)c1cc([N+](=O)[O-])ccc1Cl)CS(=O)(=O)C2` gave aSyn UTR act -94.6*.
For Cc1ccc(NC(=O)CNC(=O)c2ccco2)cc1 the results were aSyn UTR act -120.0*.
Screening CCc1noc(C)c1C(=O)Nc1nc2ccc(F)cc2s1 returned aSyn UTR act -139.3*.
Screening Cc1ccc(S(=O)(=O)C2(C(=O)Nc3ccc(C(C)C)cc3)CC2)cc1 returned aSyn UTR act -77.0*.

Screening data: PubChem BioAssay, Broad Institute
